Measurements taken from PubChem BioAssay (EPA / NIEHS).
The source made the active and inactive calls. The calls were made as follows: active = hit-call score of the fitted dose curve at least 0.9, where 1 is the maximum; inactive = score below 0.9.

The compounds below were run on JUN Transcription Factor, JUN (gene 3725) (assay: LTEA_HepaRG_JUN: Life Technologies and Expression Analysis (LTEA) Assay for JUN Transcription Factor using HepaRG (AID 2283513)). Conditions: mRNA level, 48 h; actives raise or lower the signal.
Protocol: LTEA_HepaRG is a cell based, multiplexed-readout assay that uses HepaRG, a human liver cell line, with measurements taken at 48 hours after chemical dosing on a 96-well plate.LTEA_HepaRG_JUN is one of 102 assay component(s) measured in the LTEA HepaRG cell culture assay. It is a marker of Cell proliferation, survival, death.Data from the assay component LTEA_HepaRG_JUN was analyzed into 1 endpoint. This assay endpoint, LTEA_HepaRG_JUN, was analyzed with bidirectional fitting relative to DMSO as the negative control and baseline of activity. Using a type of inducible reporter, measures of mRNA induction for gain or loss-of-signal activity can be used to understand regulation of transcription factor activity. To generalize the intended target to other relatable targets, this assay endpoint is annotated to the dna binding intended target family, where the subfamily is basic leucine zipper.
A total of 1060 chemcials from the ToxCast library were tested in eight-point concentration-response experiments. Cell culture and cytotoxicity assays were conducted at Thermo Fisher Scientific's Custom Services facility (Madison, WI). A single lot of human HepaRG cells (Thermo Fisher Scientific, Frederick, MD) was used for the cell culture experiments. 96-well format collagen type I coated plates of human HepaRG cells were prepared using established methods. Briefly, cryopreserved HepaRG cells were thawed, plated at a density of approximately 100,000 cells/well in HepaRG Thaw, Plate, and General Purpose media (HPRG770, Thermo Fisher Scientific), and incubated for 48 hours. 0.5% DMSO was selected as vehicle control to balance the requisite need of DMSO in HepaRG cultures to maintain differentiation (for example, baseline metabolism, proportions of hepatocytes vs. cholangiocytes), while enabling further hepatic receptor pathway activation (for example, PXR and CAR) in response to chemical exposure. 48 hours after plating, the culture medium was replaced with HepaRG Serum-Free Incudtion Media. Cells were exposed to each test chemical in duplicate and maintained in CO2 incubators for another 48 hours. Chemical plates were thawed to room temperature and 200x concentrations of treatment groups were prepared. 8-point conentration-reponse curves were made with the highest exposure at 100 uM, followed by half-log dilutions, all in 0.5% DMSO. Each test plate contained variouse controls, induction positive controls (1mM phenobarbital), cytotoxicity positive controls ([…] aflatoxin B1), vehicle controls (0.5% DMSO), and total lysis controls (0.5% DMSO). Cell morphology images were taken using an Essen IncuCyte FLR automated microscope, with six 96-well plates imaged in about 24 minutes. Images were captured and exported and JPEG files. Spent culture media was transfered to black-well plates for the LDH assay, and remaining media was sorted at -80 C for later use. Cells were treated with RLT buffer and frozen until shipped for gene expression analysis. Total RNA was isolated from the cell suspension in 75 uL of Buffer RLT (Qiagen, Germantown, MD 20874) by Quintiles/Expression Analysis (Durham, NC) using a custom isolation procedure. Total RNA from each plate well was transferred to a preamplification plate. Fluidigm's 96.96 Dynamic ArrayTM (Fluidigm, Amsterdam, the Netherlands) technology was used for gene expression analyses by quantitative reverse transcription polymerase chain reaction (qRT-PCR, performed by Quintiles/Expression Analysis, Durham, NC)89. Standard TaqManTM Assays (Applied Biosystems/ThermoFisher Scientific, Foster City, CA) were used to assess the expression of 93 genes selected based on their selectivity and sensitivity to important hepatic receptors known to be modulated by environmental chemicals; importance in human hepatocyte functionality; and hepatotoxicity. […]

| Structure (SMILES) | AC50 | outcome |
| --- | --- | --- |
| CCOC(=O)[C@]1(c2ccccc2)Oc2ccccc2[C@@H]1N | 93.6 µM (active) | – |
| Cc1ccc(N)cc1 | – | inactive |
| CC(C)(C)OOC(C)(C)CCC(C)(C)OOC(C)(C)C | – | inactive |
| CCN(CC)CCO | – | inactive |
| CCC[CH2][Sn]([Cl])([CH2]CCC)[CH2]CCC | 3.32 µM (active) | – |
| [O-][Cl+]O | – | inactive |
| Nc1ccc(Oc2ccc(N)cc2)cc1 | – | inactive |
| CC(C)N(Cc1ccccc1)C(=O)C(C)(C)C | – | inactive |
| Cc1cc(N=Nc2ccccc2C)ccc1N | – | inactive |
| Brc1ccc(Oc2ccccc2)cc1 | – | inactive |
| c1ccc(NNc2ccccc2)cc1 | – | inactive |
| O=Cc1ccco1 | – | inactive |
| CCCCCCCCCCCCCN1CC(C)OC(C)C1 (stereo not given) | – | inactive |
| CCNS(=O)(=O)C(F)(F)C(F)(F)C(F)(F)C(F)(F)C(F)(F)C(F)(F)C(F)(F)C(F)(F)F | – | inactive |
| O=C(O)C1C2CCC(O2)C1C(=O)O (stereo not given) | 24.7 µM (active) | – |
| c1ccc(C2CO2)cc1 (stereo not given) | – | inactive |
| Nc1ccc(N=Nc2ccccc2)cc1 | – | inactive |
| CN(C)c1ccccc1 | – | inactive |
| Clc1ccc(Cl)c(Cl)c1 | – | inactive |
| c1ccc2c(c1)-c1cccc3cccc-2c13 | – | inactive |

| Structure (SMILES) | AC50 | outcome |
| --- | --- | --- |
| [As]#[In] | – | inactive |
| O=C(Oc1ccc(Br)cc1)N1CCN2CCC1CC2 | – | inactive |
| CN(C)c1ccc(C(=O)c2ccc(N(C)C)cc2)cc1 | – | inactive |
| O=[N+]([O-])c1ccc(Oc2ccc(Cl)cc2Cl)cc1 | – | inactive |
| C=CCc1ccc2c(c1)OCO2 | – | inactive |
| c1ccc2c(c1)oc1ccccc12 | – | inactive |
| O=C(Nc1ccccc1)c1ccccc1I | – | inactive |
| CCCSC(=O)N(CCC)CCC | – | inactive |
| CCCCCCCCn1sccc1=O | – | inactive |
| CC(C)(O)c1cnn2c(-c3ccc(F)c(-c4c(F)cccc4C#N)c3)cnc2n1 | – | inactive |
| Nc1ccc([N+](=O)[O-])cc1 | – | inactive |
| N#CC(Br)(Br)C(N)=O | – | inactive |
| CS(=O)(=O)NC(=O)c1cc(Oc2ccc(C(F)(F)F)cc2Cl)ccc1[N+](=O)[O-] | – | inactive |
| CCCCCOC(=O)c1ccccc1C(=O)OCCCCC | – | inactive |
| O=[N+]([O-])C(Br)(CO)CO | – | inactive |
| COC(=O)Nc1nc2ccccc2[nH]1 | – | inactive |
| COc1cc(C=O)cc2c1[C@H](COC(N)=O)[C@]1(OC(C)=O)ON2C[C@H]2[C@@H]1N2C(C)=O | 5 µM (active) | – |
| CN(C)C(=O)Nc1ccc(Cl)cc1 | – | inactive |
| ClC1=C(Cl)C2(Cl)C3C(Cl)C=CC3C1(Cl)C2(Cl)Cl (stereo not given) | – | inactive |
| CCOc1cccc(C2(N3CCN(c4ccccc4)CC3)CCC(C)CC2)c1 (stereo not given) | – | inactive |
